# Out of some 53,000 compounds screened, about 900 (1.7%) showed an effect of 50% or more. This is one part of a sample in which strong results are shown more often than they occur.
# System: Mycobacterium tuberculosis
# Experiment: Cornell - Phenotypic assay to identify agents that inhibit growth of Mycobacterium tuberculosis
# Assay type: functional
# Parameters: scale not given: direction of the effect not stated beside the values
# Settings: 10 mM as filed; unlikely as a test dose
row,Compound,Percent Effect [%]
1,Cc1nc(-c2ccccc2)nc2c1CCN(Cc1nccn1C)CC2,6.349
2,Fc1ccc([C@@H]2COC[C@H]2NCc2cccc(F)c2)cc1.O=C(O)CC(O)(CC(=O)O)C(=O)O,12.54
3,Cc1nn(CCCNC(=O)C2CCN(S(C)(=O)=O)CC2)cc1Br,34.63
4,Cc1cccc(OC2CCN(C(=O)Cn3ccc4ccccc43)CC2)n1,59.2
5,COc1cccc(-c2cccc(-c3ccn(CC4COCCO4)n3)c2)n1 (stereo not drawn),-2.003
6,CC(C)c1cc(CN2CCC(N)CC2)no1,-17.69
7,Cc1ccc(C2(CN3CCN(Cc4cncn4C)CC3)CC2)cc1.Cl,-21.08
8,COCC1CCN(C(=O)c2cn(Cc3ccccc3C(F)(F)F)nn2)C1 (stereo not drawn),62.81
9,CN(Cc1nnc(C2CC2)n1C)C1CCN(Cc2ccccc2)C1 (stereo not drawn),104.3
10,Cn1ccc(NC(=O)CN2CCC(Oc3cnccn3)CC2)n1,-4.083
11,O=c1[nH]c2c(-c3ccccn3)nsc2c(=O)n1CC1CCCO1 (stereo not drawn),-0.9245
12,Cn1ncc2c(NCCCOc3cccnc3)nc(C3CCCC3)nc21,-0.5342
13,Cc1ccc(NC(=O)CNc2cccc(C(N)=O)c2C)c(C)c1,-29.06
14,CC(C)c1noc(CN2CCN(C(=O)c3cc(Cl)ccc3F)CC2)n1,34.44
15,COC(=O)Nc1nc2c(s1)CN(C(=O)NCc1cccs1)CC2,35.61
16,CCN(CC)c1ccc(NS(=O)(=O)c2cncc(F)c2)cn1,62.74
17,COc1cc2nc(NCc3cc(C)on3)nc(N)c2cc1OC,-7.413
18,COc1cccc(Cn2ncnc2CCSC)c1,21.64
19,CCCc1cc(C(=O)NCCC2=CCCCC2)[nH]n1,32.79
20,Cc1cc(C)nc(C2CCN(C(=O)c3cncnc3C)C2)n1 (stereo not drawn),-38.99
21,Cc1ccc(-c2ccc(Cl)nn2)cc1S(N)(=O)=O,6.758
22,Cn1cccc1C(CNC(=O)COc1ccc(Cl)cc1Cl)N1CCCC1 (stereo not drawn),27.47
23,CCOC(=O)COc1cccc(NC(=O)C2COCCO2)c1 (stereo not drawn),12.18
24,O=C(Nc1ccnc2ccnn12)c1ccc(NC2CC2)nc1,-11.01
25,COc1cccc(N2CCN(CC(O)c3cc(C)ccc3C)CC2)c1 (stereo not drawn),-17.91
26,Cc1cc(C(=O)CN2CCN(c3nccs3)CC2)c(C)n1C1CC1,7.889

row,Compound,Percent Effect [%]
1,O=C(Cc1cccc(O)c1)N1CCCC(O)(CN2CCCC2)CC1 (stereo not drawn),-1.621
2,CC(C)(C)NS(=O)(=O)c1cc(NC(=O)C2CC2)ccc1F,50.55
3,Cc1ccc(C(O)CNCc2c(C(C)C)nn(C)c2N(C)C)cc1 (stereo not drawn),104.4
4,Cc1nc(N2CCCC2)nc2c1CCN(Cc1nccn1C)CC2.O=C(O)C(F)(F)F,0.1901
5,Cc1nc(CN2CCC3(CC2)NC(=O)CC3c2ccncc2)cs1.O=C(O)C(F)(F)F.O=C(O)C(F)(F)F (stereo not drawn),21.18
6,O=C(CCc1cccc(F)c1F)N1CCCC(n2cncn2)C1 (stereo not drawn),5.232
7,CN(Cc1cccnc1)[C@@H]1CN(c2ncc(F)cn2)[C@@H]2CCCO[C@H]12,19.63
8,Cc1nc2c(c(NCc3ccc(-c4ccccn4)s3)n1)CCNCC2,10.6
9,CCc1cc(N(C)Cc2ccnc(C)c2)n2nc(C)c(C)c2n1,-23.54
10,Cc1cnn(C2CCCN(C(=O)c3ccnc(-n4cncn4)c3)C2)c1 (stereo not drawn),-11.26
11,NC(=O)NCC(=O)N1CCCC(OCc2cccnc2)C1 (stereo not drawn),-45.31
12,Cn1ccnc1CN1CCCC(Cc2ccnc3ccncc23)CC1.O=CO (stereo not drawn),25.28
13,O=S(=O)(NCCCn1cncn1)c1ccc2c(c1)CCC2,-2.394
14,CN(C)c1ncc(NC(=O)N2CCC(CN3CCCC3)C2)cn1 (stereo not drawn),-23.44
15,Cc1cc(NC(=O)C(c2cccc(F)c2)N2CCOCC2)sn1 (stereo not drawn),-15.26
16,CCC(NC(=O)Nc1ccc(OC)c(C)c1)c1ccncc1 (stereo not drawn),89.35
17,COc1cccc(N2CCN(Cc3ccc4[nH]ccc4c3)CC2=O)c1,56.6
18,Cc1cccc(CNC(=O)CC2CCN(C(=O)C(C)C)CC2)n1,-31.48
19,CCc1c(C)sc(NC(=O)CN2CCN(CC)CC2)c1C(=O)OC,85.25
20,CCS(=O)(=O)CCN1CCC(N(C)Cc2noc(C(C)C)n2)C1 (stereo not drawn),13.23
21,CNC(=O)CS(=O)(=O)C1CCN(S(=O)(=O)c2ccccc2Br)CC1,7.561
22,COc1c(CNC2CCOc3ccccc32)c(C)nn1C (stereo not drawn),23.56
23,Cc1cc(C(=O)N2CCN(c3nc4ccccc4s3)CC2)no1,-60.39
24,O=C(CN1CC(c2nc(C3CC3)no2)C1)N1CCOCC1.O=C(O)C(=O)O,59.8
25,COc1cccc(-c2nc(CNC(C)Cn3cccn3)cs2)c1 (stereo not drawn),32.64
26,O=C(Nc1cccc(N2CCCC2)c1)C1CCCN1c1nccs1 (stereo not drawn),57.22

row,Compound,Percent Effect [%]
1,O=C(O)c1coc(COc2cccc(F)c2)n1,15.94
2,CCCS(=O)(=O)N1CCC(NC(=O)c2cc(CC)c(C)s2)CC1,-14.58
3,COCC(=O)N1CCCC1(C(=O)N(C)C)c1cnccn1 (stereo not drawn),19.92
4,Clc1cc(N2CCN(C3CCOCC3)CC2)nc2[nH]ccc12,-30.2
5,O=C(NCc1cccnc1)c1nc2c(s1)CCCN2C(=O)C1CC1.O=C(O)C(F)(F)F,6.625
6,COc1cccc2cc(CNCc3ccnc(N4CCOCC4)c3)oc12,-7.276
7,CCOC(=O)CNC(=O)c1scnc1C,8.54
8,Cc1ccc(CN2CCc3nnc(CN4CCCC4=O)n3CC2)s1.O=C(O)C(F)(F)F,32.68
9,COc1ncccc1CNCc1c(C(C)C)nn(C)c1N(C)C,63.07
10,Nc1ncc(-c2ccc(NC(=O)[C@@H]3CCCCN3)cc2)cn1,-8.73
11,Cc1noc(C)c1CN(C)Cc1csc(-c2ccc(F)cc2)n1,39.26
12,CCC(CC)C(=O)N1CCN(Cc2nc3ccccc3c(=O)[nH]2)CC1,5.405
13,Cc1nc(-n2nc(-c3cccs3)cc2N)[nH]c(=O)c1C,75.1
14,Cc1ccc(CN2CC[C@H]3OCC[C@@H](c4nc(C)no4)[C@H]3C2)cc1,12.84
15,Cn1ncc(Cl)c1C(=O)N1CCc2nc3sccc3c(=O)n2CC1,-13.36
16,Cc1csc(C2(NCc3csc(C4CC4)n3)CCCC2)n1,19.76
17,O=C1CC(c2ccccc2)c2c(c(C(=O)O)cn2-c2ccccc2)N1 (stereo not drawn),15.99
18,CCCS(=O)(=O)N1CCN(Cc2ccco2)CC1.O=C(O)C(=O)O,-8.655
19,Cl.O=C1NC2(CCNCC2)CC1c1ccccc1 (stereo not drawn),100.2
20,Cc1nc(C)n(CC2CCCN(c3ncnc4sccc34)C2)n1 (stereo not drawn),-6.342
21,Cc1ncc(C(=O)NCCNC(=O)c2ccccc2)s1,-13.65
22,CN(C)CC(=O)N1CC2(CCN(C(=O)Nc3ccccc3)C2)C1.O=C(O)C(F)(F)F,-36.23
23,CCNC(=O)C1(CC2CC(c3ccccc3OC)=NO2)CCOCC1 (stereo not drawn),-45.09
24,CCn1cc(NC(=O)NC(CO)Cc2c[nH]c3ccccc23)cn1 (stereo not drawn),-8.114
25,COc1ncccc1CNC(=O)NC(C)Cn1cccn1 (stereo not drawn),-6.466
26,COc1cc(-n2cc(CCO)cn2)ccc1NC(C)=O,12.75

row,Compound,Percent Effect [%]
1,Fc1cccc(Cl)c1CNCCOc1ccccn1,41.65
2,CCNc1ncc(C(=O)NCc2cccc(OC(F)(F)F)c2)cn1,27.01
3,Cc1nnc2n1CCN(C(=O)c1cc(C)n(-c3ccccc3)c1C)C2,-35.93
4,CCOC1CCN(C(=O)c2c(Cl)c3ccccc3n2C)CC1,55.05
5,CCn1ncc(CN2CCC(c3ncc(Cl)cc3S(C)(=O)=O)CC2)c1C,50.49
6,CC(C)CCN1CCN(CC(=O)Nc2ccc3nsnc3c2)CC1,-1.569
7,CCS(=O)(=O)N1CCC2(CC1)CN(CC1CCOC1)c1ccccc12.O=C(O)C(F)(F)F (stereo not drawn),-6.416
8,CCC(C)NC(=O)c1coc(COc2cccc(F)c2)n1 (stereo not drawn),60.97
9,CN(CCS(=O)(=O)c1cc(Cl)ccc1Cl)CC(=O)Nc1cccc(F)c1,108.9
10,c1csc(N2CCCN(c3ncnc4sccc34)CC2)n1,9.712
11,Cl.Cl.O=C(CN1CCN(CC(O)C2CC2)CC1)NCc1ccc(F)cc1 (stereo not drawn),12.18
12,Cc1cn2c(n1)CCC(NC(=O)Cn1cncn1)C2 (stereo not drawn),-12.63
13,CC(C)Nc1ncccc1C(=O)NCc1ncc[nH]1,21.23
14,CC1(C)OC(=O)N(CC(=O)N2CCC(c3ccccc3F)C2)C1=O (stereo not drawn),22.76
15,c1ccc(CNc2ccccc2N2CCCC2)nc1,18.15
16,Cc1nc(NCc2cccc(F)c2)cc(C2CCNCC2)n1.Cl,-9.727
17,c1cc2n(n1)CC(CNCc1ccc(OC3CCCC3)nc1)CN2 (stereo not drawn),-62.66
18,Cc1cs/c(=N/C(=O)c2csc(NCC(C)C)n2)[nH]1,104.8
19,CCOc1cc(C(=O)N2CCCC(c3noc(C)n3)C2)ccc1OC (stereo not drawn),13.87
20,CN1C[C@@H](C(=O)NC2CC2)[C@@]2(COc3ccc(F)cc3C2=O)C1,-27.17
21,Cc1nc[nH]c1CN1CCN(C(=O)C2(C)CC2)[C@H]2CS(=O)(=O)C[C@H]21,10.63
22,O=C(NCc1ccc(Br)cc1)C1(O)CCSCC1,26.99
23,Cc1ccc(CN(CCCn2ccnc2)Cc2cccs2)s1.O=C(O)CC(O)(CC(=O)O)C(=O)O,40.45
24,CNC(=O)[C@@H]1CN(C(=O)C2CCC2)C[C@H]1c1ccnc(N2CCCC2)n1.Cl,54.39
25,CCN(CC)C1CCN(C(=O)NCc2cccc(-n3ccnc3)c2)C1 (stereo not drawn),34.25

# — ChEMBL document CHEMBL3988442, “University of Dundee, Small-Polar-MMV Screening Library” (2021)
